What was measured:
Type in all cases: functional
Plasmodium falciparum [1] = experiment: GSK_TCMDC: Inhibition of Plasmodium falciparum 3D7 in whole red blood cells, using parasite LDH activity as an index of growth. Test compounds present at 2uM
Plasmodium falciparum [2] = experiment: GSK_TCMDC: Inhibition of Plasmodium falciparum Dd2 in whole red blood cells, using parasite LDH activity as an index of growth. Test compounds present at 2uM
HepG2 = experiment: GSK_TCMDC: Percent inhibition of human HepG2 cell line. Test compounds present at 10uM.

CN1CCN(c2ccnc3ccc(NC(=O)Nc4ccc(-c5ccncc5)c5ccccc45)cc23)CC1
Inhibition (Plasmodium falciparum [1]): 100%
Inhibition (Plasmodium falciparum [2]): 84%
Inhibition (HepG2): 76%

COc1cc(Nc2nc(N)n(C(=O)c3ccc4c(c3)OCO4)n2)cc(OC)c1OC
Inhibition (Plasmodium falciparum [1]): 90%
Inhibition (Plasmodium falciparum [2]): 40%
Inhibition (HepG2): 60%

COc1cc(Nc2nccc(N3CCC(NC(=O)C(C)c4ccc(Cl)cc4)C3)n2)cc(OC)c1OC (stereo unspecified)
Inhibition (Plasmodium falciparum [1]): 97%
Inhibition (Plasmodium falciparum [2]): 90%
Inhibition (HepG2): 2%

CC1=C(C(=O)Nc2cc3cn[nH]c3cc2F)C(c2cccc(O)c2F)CC(=O)N1 (stereo unspecified)
Inhibition (Plasmodium falciparum [1]): 97%
Inhibition (Plasmodium falciparum [2]): 98%
Inhibition (HepG2): 1%

COc1cccc(NC(=O)c2nc(N3CCN(c4ccncc4)CC3)ccc2Cl)c1.O=C(O)C(F)(F)F
Inhibition (Plasmodium falciparum [1]): 97%
Inhibition (Plasmodium falciparum [2]): 65%
Inhibition (HepG2): 14%

CCCCCC1c2[nH]c3ccccc3c2CCN1C(=O)OCc1ccccc1 (stereo unspecified)
Inhibition (Plasmodium falciparum [1]): 93%
Inhibition (Plasmodium falciparum [2]): 68%
Inhibition (HepG2): 3%

CNC(=S)NCc1cnc2ccccn12
Inhibition (Plasmodium falciparum [1]): 97%
Inhibition (Plasmodium falciparum [2]): 0%
Inhibition (HepG2): 0%

O=C(Nc1ccc(-c2ccccc2)cc1)Nc1cccc(Cn2nc(Cl)c(N3CCCNCC3)cc2=O)c1.O=C(O)C(F)(F)F
Inhibition (Plasmodium falciparum [1]): 100%
Inhibition (Plasmodium falciparum [2]): 37%
Inhibition (HepG2): 13%

Cc1ncc([N+](=O)[O-])n1CCOC(=O)NC(Nc1ccc(Br)cc1)C(Cl)(Cl)Cl (stereo unspecified)
Inhibition (Plasmodium falciparum [1]): 99%
Inhibition (Plasmodium falciparum [2]): 100%
Inhibition (HepG2): 0%

O=C(c1ccc(-c2cccc(-c3nc4cc(C(F)(F)F)ccc4[nH]3)c2)cc1)N1CCCCC1CN1CCC(O)C1 (stereo unspecified)
Inhibition (Plasmodium falciparum [1]): 100%
Inhibition (Plasmodium falciparum [2]): 98%
Inhibition (HepG2): 29%

Cl.Clc1ccc(OCCC2CCN(CCCCCCN3CCCCC3)CC2)cc1Cl
Inhibition (Plasmodium falciparum [1]): 97%
Inhibition (Plasmodium falciparum [2]): 36%
Inhibition (HepG2): 86%

COC(=O)c1cc(NC(=O)Nc2ccc(Cn3ncc(N4CCCNCC4)c(Cl)c3=O)cc2)cc(C(=O)OC)c1.O=C(O)C(F)(F)F
Inhibition (Plasmodium falciparum [1]): 96%
Inhibition (Plasmodium falciparum [2]): 90%
Inhibition (HepG2): 0%

CCc1cn2c3c(cc(C(=O)N[C@@H](Cc4cccc(F)c4)[C@H](O)CNC4CC4)cc13)N(C)S(=O)(=O)CC2.O=CO
Inhibition (Plasmodium falciparum [1]): 98%
Inhibition (Plasmodium falciparum [2]): 98%
Inhibition (HepG2): 2%

O=C(O)C(F)(F)F.Oc1ccc(CCNc2nc(NCCCOc3cccc(CN4CCCCC4)c3Cl)nc(N3CCNCC3)n2)cc1
Inhibition (Plasmodium falciparum [1]): 100%
Inhibition (Plasmodium falciparum [2]): 22%
Inhibition (HepG2): 26%

CC(=NNC(S)=Nc1ccccc1Cl)c1ccccn1
Inhibition (Plasmodium falciparum [1]): 100%
Inhibition (Plasmodium falciparum [2]): 99%
Inhibition (HepG2): 69%

O=C(Nc1cccc(CN2CCCN(Cc3cccc(O)c3)CC2)c1)c1ccc(Cl)c(Cl)c1.O=C(O)C(F)(F)F
Inhibition (Plasmodium falciparum [1]): 100%
Inhibition (Plasmodium falciparum [2]): 79%
Inhibition (HepG2): 25%

CS(=O)(=O)N(c1cccc(F)c1)c1cc(C(=O)N[C@@H](Cc2ccccc2)[C@H](O)CNCc2cccc(C(F)(F)F)c2)cc(N2CCCC2=O)c1.O=CO
Inhibition (Plasmodium falciparum [1]): 98%
Inhibition (Plasmodium falciparum [2]): 92%
Inhibition (HepG2): 14%

CC[C@H](C)CNC(=O)c1ccnc(-c2ccc(CNCCCc3ccccc3)cc2)c1.O=C(O)C(F)(F)F
Inhibition (Plasmodium falciparum [1]): 100%
Inhibition (Plasmodium falciparum [2]): 84%
Inhibition (HepG2): 17%

N#Cc1ccc(CN2CCCN(Cc3cccc(NC(=O)c4ccc(-c5ccccc5)cc4)c3)CC2)cc1.O=C(O)C(F)(F)F
Inhibition (Plasmodium falciparum [1]): 88%
Inhibition (Plasmodium falciparum [2]): 12%
Inhibition (HepG2): 33%

O=C(Nc1ccc(-c2nc3ccccc3[nH]2)cc1)c1ccc([N+](=O)[O-])s1
Inhibition (Plasmodium falciparum [1]): 100%
Inhibition (Plasmodium falciparum [2]): 77%
Inhibition (HepG2): 83%

Cc1cccc2nc(-c3cccc(-c4ccc(CNCCNC(=O)c5ccnn5C)cc4)c3)[nH]c12.O=C(O)C(F)(F)F
Inhibition (Plasmodium falciparum [1]): 100%
Inhibition (Plasmodium falciparum [2]): 100%
Inhibition (HepG2): 21%

COc1ccc2[nH]c(C)cc(=NN=Cc3ccc(Cl)cc3)c2c1
Inhibition (Plasmodium falciparum [1]): 100%
Inhibition (Plasmodium falciparum [2]): 100%
Inhibition (HepG2): 2%

Cc1cccc(Nc2nccc(Nc3cccc(C(=O)NCCN4CCOCC4)c3)n2)c1
Inhibition (Plasmodium falciparum [1]): 91%
Inhibition (Plasmodium falciparum [2]): 11%
Inhibition (HepG2): 10%

O=C(Nc1ccc(Cn2ncc(N3CCCNCC3)c(Cl)c2=O)cc1)Nc1cccc(C(F)(F)F)c1.O=C(O)C(F)(F)F
Inhibition (Plasmodium falciparum [1]): 100%
Inhibition (Plasmodium falciparum [2]): 30%
Inhibition (HepG2): 20%

Cl.FC(F)(F)c1cc(Nc2ccc(Oc3ccccc3)cc2)c2cc(-c3ccncc3)ccc2n1
Inhibition (Plasmodium falciparum [1]): 100%
Inhibition (Plasmodium falciparum [2]): 70%
Inhibition (HepG2): 0%

COc1ccc(CCC(C)N2CC(N)C(c3cn(C)c4cnccc34)C2)cc1.Cl (stereo unspecified)
Inhibition (Plasmodium falciparum [1]): 98%
Inhibition (Plasmodium falciparum [2]): 0%
Inhibition (HepG2): 5%

CN(C)CCNCc1cccc(-c2ccc3c(Nc4ccc(F)cc4Cl)ccnc3c2)c1
Inhibition (Plasmodium falciparum [1]): 100%
Inhibition (Plasmodium falciparum [2]): 98%
Inhibition (HepG2): 17%

From ChEMBL document CHEMBL1157539, “Thousands of chemical starting points for antimalarial lead identification” (Nature, 2010)
